# Experimental data reported in the supplement of paper PMC9950053.
# Structures can show the parent of a compound that is named as a salt.
# System: Danio rerio larvae (5 dpf)
# Assay: startle (activity period 16 minus period 15, 20-s interval sound) minus DMSO control (percentage points); higher = stronger startle response than DMSO larvae
# Details: 10 µM; exposure time: 3 h pre-incubation + 3 h imaging
# Protocol: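 Wild-type 5 dpf zebrafish larvae (n=48 per drug, 96-well plates, 28.5 °C) were exposed to Tocris FDA-approved library compounds at 10 µM (0.1% DMSO) for 3 h before and 3 h during imaging. Images were taken every 6 s during visual (moving coloured lines) and acoustic stimuli, and larvae were tracked with the DeepLabCut-based Z-LaP Tracker. Each behavioural measure is the treated-group mean minus the DMSO vehicle control mean (n=844), in percentage points. This mapping covers compounds with 4-character plate codes.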
row,Compound,startle
1,Cc1nc(-c2ccc(OCC(C)C)c(C#N)c2)sc1C(=O)O [Febuxostat],3.79
2,Brc1c(NC2=NCCN2)ccc2nccnc12,-5.57
3,CCOC(=O)C1=C(COCCN)NC(C)=C(C(=O)OC)C1c1ccccc1Cl (stereo not given) [Amlodipine besylate],0.141
4,CC(=O)O[C@]1(C(C)=O)CC[C@H]2[C@@H]3C=C(C)C4=CC(=O)CC[C@]4(C)[C@H]3CC[C@@]21C [Megestrol Acetate],-12.5
5,CN1CCC[C@@H]1Cc1c[nH]c2ccc(CCS(=O)(=O)c3ccccc3)cc12 [Eletriptan hydrobromide],0.814
6,CC(C)c1nc(N(C)S(C)(=O)=O)nc(-c2ccc(F)cc2)c1/C=C/[C@@H](O)C[C@@H](O)CC(=O)O [Rosuvastatin calcium],-0.514
7,CCOc1nc2cccc(C(=O)O)c2n1Cc1ccc(-c2ccccc2-c2noc(=O)[nH]2)cc1 [Azilsartan],3.25
8,CN(C)CC/C=C1/c2ccccc2COc2ccc(CC(=O)O)cc21 [Olopatadine hydrochloride],1.07
9,C[C@]12CCC(=O)C=C1CC[C@@H]1[C@@H]2[C@@H](O)C[C@@]2(C)[C@H]1CC[C@]2(O)C(=O)CO [Hydrocortisone],0.463
10,CC(C)C(=O)Nc1ccc([N+](=O)[O-])c(C(F)(F)F)c1 [Flutamide],-5.6
11,CC(C)C(=O)OCC(=O)[C@@]12O[C@H](C3CCCCC3)O[C@@H]1C[C@H]1[C@@H]3CCC4=CC(=O)C=C[C@]4(C)[C@H]3[C@@H](O)C[C@@]12C [Ciclesonide],-5.21
12,CCN(CC)CCNC(=O)c1c(C)[nH]c(/C=C2\C(=O)Nc3ccc(F)cc32)c1C [Sunitinib malate],-2.14
13,Nc1nc(NC2CC2)c2ncn([C@H]3C=C[C@@H](CO)C3)c2n1 [Abacavir hemisulfate],6.4
14,CCOC(=O)C1=C(C)NC(C)=C(C(=O)OC)C1c1cccc(Cl)c1Cl (stereo not given) [Felodipine],7.93
15,C[C@@H](O[C@H]1OCCN(Cc2n[nH]c(=O)[nH]2)[C@H]1c1ccc(F)cc1)c1cc(C(F)(F)F)cc(C(F)(F)F)c1 [Aprepitant],-6.24
16,COc1ccc(C[C@@H](C)NC[C@H](O)c2ccc(O)c(NC=O)c2)cc1 [Arformoterol tartrate],-8.08
17,NS(=O)(=O)Cc1noc2ccccc12 [Zonisamide],5.14
18,C=C1[C@H](CO)[C@@H](O)C[C@@H]1n1cnc2c(=O)[nH]c(N)nc21 [Entecavir],3.99
19,CC(C)Nc1cccnc1N1CCN(C(=O)c2cc3cc(NS(C)(=O)=O)ccc3[nH]2)CC1 [Delavirdine mesylate],-4.71
20,CCCCc1nc(Cl)c(CO)n1Cc1ccc(-c2ccccc2-c2nnn[nH]2)cc1 [Losartan potassium],-0.225

row,Compound,startle
1,CN1CC[C@@H](NC(=O)Nc2ccc(C#N)cc2)C[C@@H]1c1nc2ccccc2[nH]1,-4.15
2,Cc1ccccc1C(=O)Nc1ccc(C(=O)N2CCCC(O)c3cc(Cl)ccc32)c(C)c1 (stereo not given) [Tolvaptan],4.33
3,Nc1cccc2c1CN(C1CCC(=O)NC1=O)C2=O (stereo not given) [Lenalidomide],-4.19
4,CCCN(CCC)S(=O)(=O)c1ccc(C(=O)O)cc1 [Probenecid],0.405
5,CC#C[C@]1(O)CC[C@H]2[C@@H]3CCC4=CC(=O)CCC4=C3[C@@H](c3ccc(N(C)C)cc3)C[C@@]21C [Mifepristone],0.533
6,CC(=O)S[C@@H]1CC2=CC(=O)CC[C@]2(C)[C@H]2CC[C@@]3(C)[C@@H](CC[C@@]34CCC(=O)O4)[C@H]12 [Spironolactone],2.27
7,CN1CC(=O)N2[C@H](c3ccc4c(c3)OCO4)c3[nH]c4ccccc4c3C[C@@H]2C1=O [Tadalafil],8.43
8,CCOC(=O)[C@H](CCc1ccccc1)N[C@H]1CCc2ccccc2N(CC(=O)O)C1=O [Benazepril hydrochloride],-0.0488
9,CCCCCCCCc1ccc(CCC(N)(CO)CO)cc1,-6.92
10,Nc1cc(N2CCCCC2)nc(N)[n+]1[O-] [Minoxidil],-1.64
11,COc1cc2nc(N3CCN(C(=O)C4COc5ccccc5O4)CC3)nc(N)c2cc1OC (stereo not given) [Doxazosin mesylate],6.47
12,Cc1nnc(C(C)C)n1C1C[C@H]2CC[C@@H](C1)N2CC[C@H](NC(=O)C1CCC(F)(F)CC1)c1ccccc1 (stereo in doubt) [Maraviroc],-4.84
13,N#Cc1ccc(C(c2ccc(C#N)cc2)n2cncn2)cc1 [Letrozole],6.54
14,CCCN(CCc1cccs1)[C@H]1CCc2c(O)cccc2C1 [Rotigotine hydrochloride],-5.79
15,CCC(=O)O[C@]1(C(=O)SCF)[C@H](C)C[C@H]2[C@@H]3C[C@H](F)C4=CC(=O)C=C[C@]4(C)[C@@]3(F)[C@@H](O)C[C@@]21C [Fluticasone propionate],-2.41
16,O=C(O)c1cc(/N=N/c2ccc(S(=O)(=O)Nc3ccccn3)cc2)ccc1O [Sulfasalazine],-1
17,CCCCC1=NC2(CCCC2)C(=O)N1Cc1ccc(-c2ccccc2-c2nnn[nH]2)cc1 [Irbesartan],3.4
18,OCCN(CCO)c1nc(N2CCCCC2)c2nc(N(CCO)CCO)nc(N3CCCCC3)c2n1 [Dipyridamole],7.7
19,CO[C@H]1/C=C/O[C@@]2(C)Oc3c(C)c(O)c4c(O)c(c5c(nc6cc(C)ccn65)c4c3C2=O)NC(=O)/C(C)=C\C=C\[C@H](C)[C@H](O)[C@@H](C)[C@@H](O)[C@@H](C)[C@H](OC(C)=O)[C@@H]1C [Rifaximin],1.18
20,COc1cc2nc(N3CCN(C(=O)c4ccco4)CC3)nc(N)c2cc1OC [Prazosin hydrochloride],4.64
